SMILES strings stand for the structures. This is part of a sample that, as a whole, favours compounds with a hit. Of some 79,000 tested, about 15% had one in any assay. Unmarked numbers belong to inactive results. The source made the active and inactive calls. No stated cut-off is given here; in the data, active means growth inhibition above about 70%; inactive means the rest.

A short description of assay [1]: NCI Yeast Anticancer Drug Screen. Data for the rad50 strain (AID 155).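 Further: 0% = growth of vehicle-only cultures of the same strain.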 Particulars: S. cerevisiae rad50 strain growth inhibition; at 50.0 µM; hits give high values. In a few lines:
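Relative growth inhibition (compound vs vehicle) was measured in yeast with a defined repair-gene alteration.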

Assay [2] is described as follows: NCI Yeast Anticancer Drug Screen. Data for the mec2-1 strain (AID 157). The conditions noted are these: S. cerevisiae mec2-1 strain, at 50.0 µM, hits give high values. In a few lines:
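Strain: mec2-1 (DNA repair/cell cycle alteration). Compound exposure, then growth measured; inhibition expressed relative to vehicle.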

The nature of assay [3]: NCI Yeast Anticancer Drug Screen. Data for the sgs1 mgt1 strain (AID 161).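 Further: 0% = growth of cultures given vehicle only.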 Particulars: S. cerevisiae sgs1 mgt1 strain, at 50.0 µM, hits give high values. In a few lines: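 Mutant yeast exposed to compound; growth scored against vehicle-only wells.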
Assay [4] in a line: NCI Yeast Anticancer Drug Screen. Data for the cln2 rad14 strain (AID 165).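 Further: 0% = growth equal to vehicle treated cultures.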 Particulars: S. cerevisiae cln2 rad14 strain, at 50.0 µM, hits give high values. In a few lines: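 Compounds are applied to the cln2 rad14 yeast strain, and growth is then compared with that of vehicle-treated cultures to give inhibition.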
Assay [5] can be described thus: NCI Yeast Anticancer Drug Screen. Data for the bub3 strain (AID 167). The conditions noted are these: S. cerevisiae bub3 mutant strain, at 50.0 µM, hits give high values. In a few lines:
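Screening used yeast with an engineered genetic alteration affecting cell cycle control. Compound-exposed cultures were compared with vehicle cultures, and reduced growth was taken as inhibition.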

Assay [6] can be described thus: NCI Yeast Anticancer Drug Screen. Data for the mlh1 rad18 strain (AID 175). The conditions noted are these: S. cerevisiae mlh1 rad18 strain growth inhibition; at 50.0 µM; hits give high values. In a few lines: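 Read-out is yeast growth inhibition, calculated against vehicle-only controls. The compound was applied to a strain engineered with DNA damage repair alterations.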

Regarding `CC(=O)OC1CCC2(C)C(CCC3C2C(=O)C(Br)C2(C)C(C(C)=O)CCC32)C1` (stereo unspecified), the growth inhibition in assay [1] was -1.2%; in assay [2], 0.5%; in assay [3] it was 7.95%; in assay [4], 16.9%; in assay [5], 13.3%; in assay [6] it was 25.4%.
In the case of `O=C(Nc1c(Cl)cccc1Cl)Oc1cccnc1`, the growth inhibition is 0% in assay [1]; -19.8% in assay [2]; -9.1% in assay [3]; 2.55% in assay [4]; -23.1% in assay [5]; -1.05% in assay [6].
As for `CCOc1ccc(NC(=O)CCCCCCCCC(=O)Nc2ccc(OCC)cc2)cc1`, the growth inhibition was 6.8% in assay [1]; 3.2% in assay [2]; -11.8% in assay [3]; -1.9% in assay [4]; -4.8% in assay [5]; 19.8% in assay [6].
Take `OCC1OC(Oc2ccccc2)C(O)C(O)C1O` (stereo unspecified): the growth inhibition is 8.15% in assay [1]; 30.6% in assay [2]; 21.8% in assay [3]; -1% in assay [4]; 33% in assay [5]; 24.1% in assay [6].
For the compound `CC(=O)Nc1ccc([N+](=O)[O-])cc1`, the growth inhibition in assay [1] is 30.9%; in assay [2], -0.75%; in assay [3] it was -5.3%; in assay [4] it was 5.55%; in assay [5], 14.7%; in assay [6], 1%.
For the compound `O=C1CSC(c2cccc(Cl)c2)N1c1ccc(-n2c(-c3ccccc3)nc3ccccc3c2=O)cc1` (stereo unspecified), the growth inhibition in assay [1] was -4.3%; in assay [2], 9.65%; in assay [3], 8.9%; in assay [4], -15.9%; in assay [5], 9.2%; in assay [6] it was -6.8%.
Regarding `Nc1ncc(C(=O)O)c(N)n1`, the growth inhibition in assay [1] is 15.8%; in assay [2], 4.6%; in assay [3] it was 3.75%; in assay [4], -19.2%; in assay [5] it was -12.3%; in assay [6], 33.6%.
Turning to `C=C(Cl)COc1ccc(-c2ccccc2)cc1`, the growth inhibition is 28.4% in assay [1]; 6.9% in assay [2]; 16.5% in assay [3]; -2.7% in assay [4]; -8.55% in assay [5]; 1.2% in assay [6].
Take `COc1ccccc1NC(=O)N(Cc1ccccc1)C(C)(C)C`: the growth inhibition is 12.2% in assay [1]; 9.35% in assay [2]; 30.4% in assay [3]; -10.2% in assay [4]; 19.3% in assay [5]; 33.2% in assay [6].
`O=C(O)C12CC3(C(=O)O)CC(C(=O)O)(CC(C(=O)O)(C1)C3=O)C2=O`: the growth inhibition in assay [1] is -11.3%; in assay [2], 13.4%; in assay [3], -24.4%; in assay [4], -4.15%; in assay [5], -28.1%; in assay [6], 17.3%.
As to `Cc1c(C)c(C)c(S(=O)(=O)NCCNS(=O)(=O)c2c(C)c(C)c(C)c(C)c2C)c(C)c1C`, the growth inhibition was 5.7% in assay [1]; -16.4% in assay [2]; -0.7% in assay [3]; 15.3% in assay [4]; -2.5% in assay [5]; 1.7% in assay [6].
On to `O=C1C(=O)c2ccccc2C(O)=C1Cc1ccccc1`, for which the growth inhibition in assay [1] is -15.2%; in assay [2], 13.8%; in assay [3] it was -11.9%; in assay [4] it was 7.5%; in assay [5], -36.8%; in assay [6] it was 1.85%.
For `O=C(CN1C(=O)c2ccccc2C1=O)NCC(=O)N(C(=O)NC1CCCCC1)C1CCCCC1`, the growth inhibition in assay [1] is 23.1%; in assay [2], 2.3%; in assay [3] it was 27.9%; in assay [4], 11.8%; in assay [5], -3.35%; in assay [6], 5%.
As to `CCN(CC)CCCC(C)Nc1cc(C)nc(Nc2nc3cc(Cl)c(Cl)cc3[nH]2)n1` (stereo unspecified), the growth inhibition was 96.8% (active) in assay [1]; 94.1% (active) in assay [2]; 97.4% (active) in assay [3]; 56.2% in assay [4]; 83.9% (active) in assay [5]; 95.8% (active) in assay [6].
`COc1ccc(N2C(=O)C3C=CC(n4[nH]c(=O)n(Cc5ccccc5)c4=O)CC3C2=O)cc1` (stereo unspecified): the growth inhibition in assay [1] is 6.6%; in assay [2] it was 1.8%; in assay [3] it was -0.9%; in assay [4], -20.9%; in assay [5], 8.4%; in assay [6], -25.6%.
For `Cc1cc(N(CCC#N)CCC#N)ccc1N=Nc1ccccc1[N+](=O)[O-]`, the growth inhibition in assay [1] is -44.7%; in assay [2], -38.1%; in assay [3] it was -13.3%; in assay [4], 12.8%; in assay [5], -32%; in assay [6] it was -24.1%.
Take `Cc1cc(Br)c(NC(=O)c2csnn2)c(Br)c1`: the growth inhibition was -31% in assay [1]; -13.6% in assay [2]; -13.6% in assay [3]; -26.8% in assay [4]; 2.65% in assay [5]; -11.4% in assay [6].
On to `CCOc1nc(N)nc(C)c1N=Nc1cccc([N+](=O)[O-])c1`, for which the growth inhibition in assay [1] was 20.9%; in assay [2] it was 8.55%; in assay [3], 7%; in assay [4], -7.35%; in assay [5], 36%; in assay [6], 32%.
For the compound `Fc1ccc(N=Cc2ccc(C=Nc3ccc(F)cc3)cc2)cc1`, the growth inhibition was 20.9% in assay [1]; 30.1% in assay [2]; 18.7% in assay [3]; 10.2% in assay [4]; 38% in assay [5]; 27.2% in assay [6].
On to `CNCC(N)=O`, for which the growth inhibition in assay [1] was -0.05%; in assay [2], 5.95%; in assay [3] it was 15.3%; in assay [4] it was -2.95%; in assay [5], -2.4%; in assay [6], 33%.
As to `CC1(C)CN2C(c3ccccc3)=NN(c3ccccc3)C2(C)C1` (stereo unspecified), the growth inhibition is -5.85% in assay [1]; -18.4% in assay [2]; 20.9% in assay [3]; -23.1% in assay [4]; 50.4% in assay [5]; 6.15% in assay [6].

Values taken from PubChem BioAssay (NCI).
